Values without a mark were called inactive. For some assays here: Measured potencies and affinities stand elsewhere. Activity calls are given as the source filed them. Unless noted, the rule behind the calls is not given here.
Key:
[1] = antimalarial activity against Dd2 strain (AID 2302;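 active = growth inhibition above 50% at the single 2 µM test dose, taken to imply half-maximal potency below 2 µM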;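 note: 0% = DMSO untreated growth and 100% = chloroquine plus artemisinin killed control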); settings: P. falciparum Dd2 in RBCs, LDH growth readout, 72 h; at 2 µM; hits give high values
[2] = HepG2 cytotoxicity, primary screen, cytotoxicity control for P. falciparum antimalarial project, cell-based, ATP luminescence (AID 2303;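 active = inhibition above 50%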;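 note: 0% = DMSO wells and 100% = digitonin-killed cells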); settings: HepG2 viability, 24-48 h, at 10 µM, hits give high values
[3] = molecular target: L-lactate dehydrogenase (Plasmodium falciparum (isolate CDC / Honduras)) (UniProt Q27743); assay: PfLDH activity inhibition – cell lysate, 3D7 strain, counter-screen for P. falciparum growth inhibition project (AID 2304);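 note: 0% = vehicle and 100% = reference inhibitor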; settings: P. falciparum 3D7 crude extract, LDH APAD/NBT absorbance; at 2 µM; hits give high values
Chain of L-lactate dehydrogenase (Plasmodium falciparum (isolate CDC / Honduras)) (Q27743 whole entry, looked up): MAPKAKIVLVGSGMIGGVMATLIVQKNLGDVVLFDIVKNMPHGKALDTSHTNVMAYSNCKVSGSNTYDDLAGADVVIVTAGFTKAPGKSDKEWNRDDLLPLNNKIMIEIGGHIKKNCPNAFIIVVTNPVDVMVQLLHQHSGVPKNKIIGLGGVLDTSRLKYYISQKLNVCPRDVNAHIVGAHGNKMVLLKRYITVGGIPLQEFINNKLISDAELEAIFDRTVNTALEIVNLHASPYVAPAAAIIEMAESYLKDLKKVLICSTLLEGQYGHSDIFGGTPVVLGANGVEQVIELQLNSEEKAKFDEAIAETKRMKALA

[4] = inhibition of 3D7 malaria parasite growth – strain 3D7 (AID 2306);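 note: 0% = DMSO wells and 100% = chloroquine plus artemisinin control wells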; settings: P. falciparum 3D7 erythrocytic growth, LDH absorbance, 72 h; at 2 µM; hits give high values
[5] = molecular target: Calcium-dependent protein kinase 1 (Plasmodium falciparum (isolate 3D7)) (UniProt P62344); assay: PfCDPK1 kinase inhibitors, biochemical, TCAMS library (AID 1159585; cut-off not given, nearly all actives have IC50 up to about 0.98 µM;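 note: inhibitors leave more ATP so luminescence rises with inhibition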); settings: recombinant PfCDPK1, Kinase-Glo ATP depletion luminescence
Chain of Calcium-dependent protein kinase 1 (Plasmodium falciparum (isolate 3D7)) (P62344 whole entry, looked up): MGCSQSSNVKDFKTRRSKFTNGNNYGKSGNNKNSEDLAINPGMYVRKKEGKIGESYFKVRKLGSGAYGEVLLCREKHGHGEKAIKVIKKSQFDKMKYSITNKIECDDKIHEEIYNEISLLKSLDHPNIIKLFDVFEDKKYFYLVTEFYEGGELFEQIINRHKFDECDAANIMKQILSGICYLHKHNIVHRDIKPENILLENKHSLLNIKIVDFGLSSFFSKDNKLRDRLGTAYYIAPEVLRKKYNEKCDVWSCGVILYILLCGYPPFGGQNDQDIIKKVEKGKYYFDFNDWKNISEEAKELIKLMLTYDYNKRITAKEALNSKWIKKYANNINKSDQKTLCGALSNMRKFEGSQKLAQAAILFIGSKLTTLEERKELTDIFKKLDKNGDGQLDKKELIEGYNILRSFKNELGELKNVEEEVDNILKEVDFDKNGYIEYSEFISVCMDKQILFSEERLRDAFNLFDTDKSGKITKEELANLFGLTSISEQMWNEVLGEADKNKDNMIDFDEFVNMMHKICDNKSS

[6] = molecular target: Plasmodium falciparum protein kinase 6 (PK6, PF3D7_1337100) (UniProt Q8IDW1); assay: PfPK6 kinase inhibitors, biochemical, TCAMS library (AID 1159586); settings: recombinant PfPK6, Kinase-Glo ATP depletion luminescence
Chain of Plasmodium falciparum protein kinase 6 (PK6, PF3D7_1337100) (Q8IDW1 1-305): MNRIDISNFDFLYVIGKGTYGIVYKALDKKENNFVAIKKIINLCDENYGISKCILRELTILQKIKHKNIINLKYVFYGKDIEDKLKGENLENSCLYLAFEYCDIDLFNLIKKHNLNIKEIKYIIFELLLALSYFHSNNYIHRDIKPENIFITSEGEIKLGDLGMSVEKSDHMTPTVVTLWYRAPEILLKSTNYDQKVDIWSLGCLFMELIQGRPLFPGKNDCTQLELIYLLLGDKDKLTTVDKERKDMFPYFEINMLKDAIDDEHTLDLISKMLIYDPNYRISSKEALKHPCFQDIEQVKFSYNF

[7] = molecular target: Protein kinase 7 (PK7), Plasmodium falciparum 3D7 (PF3D7_0213400) (UniProt Q7YTF7); assay: inhibition of Plasmodium PK7 catalytic activity – biochemical, TCAMS antimalarial set, Kinase-Glo luminescence (AID 1159587); settings: recombinant PfPK7, Kinase-Glo ATP depletion luminescence
Chain of Protein kinase 7 (PK7), Plasmodium falciparum 3D7 (PF3D7_0213400) (Q7YTF7 1-343): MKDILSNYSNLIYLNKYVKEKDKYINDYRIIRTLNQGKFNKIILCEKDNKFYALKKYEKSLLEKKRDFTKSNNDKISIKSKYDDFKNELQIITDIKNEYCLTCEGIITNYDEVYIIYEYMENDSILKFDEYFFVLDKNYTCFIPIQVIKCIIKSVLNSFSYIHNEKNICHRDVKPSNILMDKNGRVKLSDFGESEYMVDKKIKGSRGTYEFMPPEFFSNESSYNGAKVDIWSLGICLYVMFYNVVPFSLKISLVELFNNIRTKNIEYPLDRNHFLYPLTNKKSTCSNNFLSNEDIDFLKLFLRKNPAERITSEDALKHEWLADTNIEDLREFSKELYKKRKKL

[8] = molecular target: Calcium-dependent protein kinase 4 (Plasmodium falciparum (isolate 3D7)) (UniProt Q8IBS5); assay: PfCDPK4 kinase inhibitors, biochemical, TCAMS library (AID 1159588; cut-off not given, nearly all actives have IC50 up to about 0.91 µM); settings: recombinant PfCDPK4, Kinase-Glo ATP depletion luminescence
Chain of Calcium-dependent protein kinase 4 (Plasmodium falciparum (isolate 3D7)) (Q8IBS5 whole entry, looked up): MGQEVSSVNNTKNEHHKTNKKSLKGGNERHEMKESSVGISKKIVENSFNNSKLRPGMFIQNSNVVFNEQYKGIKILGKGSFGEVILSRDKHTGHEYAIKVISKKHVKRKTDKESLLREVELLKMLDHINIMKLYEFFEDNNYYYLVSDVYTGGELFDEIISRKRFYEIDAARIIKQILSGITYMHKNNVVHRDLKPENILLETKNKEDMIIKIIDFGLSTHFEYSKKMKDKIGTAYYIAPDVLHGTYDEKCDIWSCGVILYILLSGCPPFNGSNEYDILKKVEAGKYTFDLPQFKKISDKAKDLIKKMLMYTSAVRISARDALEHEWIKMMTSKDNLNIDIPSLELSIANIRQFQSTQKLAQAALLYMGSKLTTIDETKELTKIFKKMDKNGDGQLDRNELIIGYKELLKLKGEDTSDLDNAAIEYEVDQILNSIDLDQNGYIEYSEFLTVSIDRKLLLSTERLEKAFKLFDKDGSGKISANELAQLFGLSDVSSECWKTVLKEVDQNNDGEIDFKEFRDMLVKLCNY

SMILES | growth inhibition [1] | inhibition [2] | inhibition [3] [%] | growth inhibition [4] | outcome [5] | outcome [6] | outcome [7] | outcome [8]
O=C(NCCCCN1CCC(c2ccc(C(F)(F)F)cc2C(F)(F)F)CC1)c1ccc(NC(=O)c2ccc(Cl)cc2)cc1 | 59% (active) | 4% | 7 | 99% (active) | inactive | inactive | inactive | inactive
CCn1cc2c3c(cc(C(=O)N[C@@H](Cc4ccccc4)[C@H](O)CNC4CCOCC4)cc31)N(C)S(=O)(=O)CC2 | 98% (active) | -10% | 0 | 98% (active) | inactive | inactive | inactive | inactive
COc1cc(C(=O)N2CCN(C(C)C)CC2)ccc1CN(C)CCCCN1CCN(c2cccc(Cl)c2Cl)CC1 | 98% (active) | 79% (active) | 6 | 101% (active) | inactive | inactive | inactive | inactive
CC(=O)Nc1ccc(CNCCc2ccc(NC(=O)c3cc(Cl)cc(Cl)c3)cc2)cc1 | 31% | 10% | -1 | 102% (active) | inactive | inactive | inactive | inactive
COc1ccccc1N=C1SC(=Cc2cn(CC(=O)N3CCCc4ccccc43)c3ccccc23)C(=O)N1C1CCCCC1 | 99% (active) | 10% | 2 | 100% (active) | inactive | inactive | inactive | inactive
CN1CCC(c2nc(N)no2)C1 (stereo unspecified) | 2% | 15% | 0 | 95% (active) | inactive | inactive | inactive | inactive
COc1cc(NC(=O)c2sc(-c3ccc(Cl)cc3)cc2NC(=O)N2CCCC2)ccc1OCCN1CCCC1 | 61% (active) | 22% | 0 | 101% (active) | inactive | inactive | inactive | inactive
C=CCN(c1ccc(OC)cc1)S(=O)(=O)c1ccc(Cl)c(C(=O)Nc2cccc(C#N)c2)c1 | 73% (active) | 6% | 6 | 96% (active) | inactive | inactive | inactive | inactive
CCCCCN1CCCN(Cc2cccc(NC(=O)c3cc4ccccc4s3)c2)CC1 | 30% | 29% | 6 | 99% (active) | inactive | inactive | inactive | inactive
c1ccc(Oc2ccc(Nc3ccnc4cc(-c5cccc(CN6CCOCC6)c5)ccc34)cc2)cc1 | 100% (active) | 14% | -1 | 101% (active) | inactive | inactive | inactive | inactive
O=C(NCc1ccc(Cl)c(Cl)c1)c1cc(CNC2CCNCC2)ccc1O | 2% | 2% | 4 | 82% (active) | inactive | inactive | inactive | inactive
O=C(NCc1ccc(Cl)c(Cl)c1)c1ccc(-c2nc3ccc(F)cc3[nH]2)cc1 | 9% | 0% | 1 | 93% (active) | inactive | inactive | inactive | inactive
CNCc1ccc2nc(-c3coc(Cc4cc(Cl)ccc4OCC(C)C)n3)[nH]c2c1 | 95% (active) | 34% | 2 | 101% (active) | inactive | inactive | inactive | inactive
CN(C)CCC1CCCc2ccc(NC(=O)Nc3cccc(Cl)c3Cl)cc21 (stereo unspecified) | 11% | 44% | 5 | 93% (active) | inactive | inactive | inactive | inactive
COCC(=O)Nc1nc2ccccc2[nH]1 | 1% | -14% | -5 | 98% (active) | inactive | inactive | inactive | inactive
COc1cc2nc(NCCCO)nc(Nc3ccc(Oc4ccccc4)cc3)c2cc1OC | 101% (active) | 24% | 0 | 101% (active) | inactive | inactive | inactive | inactive
COc1cc(Cc2c(C)nc3nc(N)nc(N)c3c2C)c(Br)c(OC)c1OC | -2% | 44% | 0 | 93% (active) | inactive | inactive | inactive | inactive
O=C(/C=C/c1cccc(C(F)(F)F)c1)NCCCCCN1CCC(c2c[nH]c3ccccc23)CC1 | 14% | 70% (active) | 0 | 90% (active) | inactive | inactive | inactive | inactive
Oc1ccc2nc(NCCCc3ccccc3)nc(NCCc3ccccc3)c2c1 | 88% (active) | 31% | -3 | 99% (active) | inactive | inactive | inactive | inactive

SMILES | growth inhibition [1] | inhibition [2] | inhibition [3] [%] | growth inhibition [4] | outcome [5] | outcome [6] | outcome [7] | outcome [8]
COc1ccccc1CNC(=O)c1ccc(N2CCN(c3ccncc3)CC2)cn1 | 17% | 16% | 2 | 96% (active) | inactive | inactive | inactive | inactive
CN(Cc1cccc(F)c1)C1CCN(c2cc(NC(=O)c3ccc(F)cc3)ccn2)C1 (stereo unspecified) | 14% | 7% | -3 | 83% (active) | inactive | inactive | inactive | inactive
CCc1ccc2nc(-c3ccc(F)cc3)nc(SCC(=O)Nc3sc(C)c(C)c3C#N)c2c1 | 5% | -15% | 1 | 98% (active) | inactive | inactive | inactive | inactive
Cc1[nH]c(C)c(-c2ccc(-c3ccc(F)cc3)nc2)c(=O)c1Br | 96% (active) | 15% | 0 | 97% (active) | inactive | inactive | inactive | inactive
Cc1cc(C(=O)N[C@H]2CCN(Cc3ccc(OCCCN(C)C)cc3)C2)ccc1Br | 62% (active) | 88% (active) | -4 | 97% (active) | inactive | inactive | inactive | inactive
Cc1cc(N[C@@H](CC(C)C)C(=O)NCCOc2ccccc2)nc(NCCc2ccc(F)cc2)n1 | 54% (active) | 25% | 1 | 95% (active) | inactive | inactive | inactive | inactive
COc1ccc(NC(=O)c2cc(NC(=O)C3(N)CC3)c(=O)n(Cc3ccc(C(N)=O)cc3)c2)cc1 | 72% (active) | 21% | 3 | 95% (active) | inactive | inactive | inactive | inactive
O=C(/C=C/c1ccc(Cl)cc1Cl)N1CCC(CCN2CCC(c3c[nH]c4ccccc34)CC2)CC1 | 37% | 94% (active) | -6 | 98% (active) | inactive | inactive | inactive | inactive
CCCC(C)NC(=O)[C@H](CC1CCCCC1)NC(=O)c1ccc(O)c(-c2cccc(C(F)(F)F)c2)c1 (stereo partly specified) | 98% (active) | -5% | 5 | 100% (active) | inactive | inactive | inactive | inactive
NC(N)=Nc1nc(-c2ccc(N=C(N)N3CCC[C@H]3CN3CCCC3)cc2)cs1 | 66% (active) | 6% | 1 | 82% (active) | inactive | inactive | inactive | inactive
O=C(Nc1ccc(Cl)cc1)Nc1cccc(-c2cc(CNCCc3ccccc3)oc2-c2ccncc2)c1 | 92% (active) | 40% | 1 | 101% (active) | inactive | inactive | inactive | inactive
CN1CCN(c2cccc(Nc3nccc(NCC(O)c4ccccc4)n3)c2)CC1 (stereo unspecified) | 4% | 30% | -2 | 101% (active) | inactive | inactive | inactive | inactive
Cc1nc(C)c(CC(=O)Nc2cccc(-c3cccc(-c4nc5c(C)cccc5[nH]4)c3)c2)s1 | 35% | 43% | -6 | 92% (active) | inactive | inactive | inactive | inactive
COc1ccc2nccc(NN=Cc3cccc(F)c3)c2c1 | 65% (active) | 13% | 2 | 102% (active) | inactive | inactive | inactive | inactive
O=C(Nc1cccc([N+](=O)[O-])c1)Nc1cccc(C(F)(F)F)c1 | 81% (active) | 0% | -8 | 92% (active) | inactive | inactive | inactive | inactive
COc1cc(OCCCCCCON2C(N)=NC(N)=NC2(C)C)cc(OC)c1OC | 93% (active) | 41% | -5 | 94% (active) | inactive | inactive | inactive | inactive
C=C(NC(=O)C1CCCCC1)C(=O)OC | 3% | 15% | -4 | 93% (active) | inactive | inactive | inactive | inactive
Cc1ccc(CN2CCN(c3cc4c(cc3Cl)CCN4C(=O)Cc3ccc(Cl)c(NC(=O)Nc4cccc(C#N)c4)c3)CC2)cc1 | 29% | 3% | 1 | 92% (active) | inactive | inactive | inactive | inactive
